Compound activity: PubChem BioAssay, National Center for Advancing Translational Sciences (NCATS)
Lassa entry inh: qHTS for Inhibitors of binding or entry into cells for Lassa Virus; Lassa virus pseudotype entry inhibition, cell reporter; Potency, µM (doses to about 37.9 µM), for inactives: top-dose activity change, negative = inhibition, actives largely listed as inhibitors; actives 1.2% (n = 300,000); AID 540256, 2011; calls by dose curve; tested in HEK293 cells; further: potency means the concentration at half of the fitted maximal effect; nearly all actives have a fitted effect of over 50% in size
FMDV antiviral: High Throughput Screening for Foot and Mouth Disease Virus Antivirals; FMDV antiviral cell-based qHTS; Potency, µM (titrated, usually from 57.9 µM), for inactives: at the top dose activity change, negative = inhibition, hits mostly inhibitors; actives 1.2% (n = 410,000); AID 1159524, 2015; calls by dose curve; tested in HEK293T cells; further: read-out not given here; potency means the concentration at half of the fitted maximal effect; nearly all actives have a fitted effect of over 45% in size
Vaccinia Venus: qHTS for Stage-Specific Inhibitors of Vaccinia Orthopoxvirus: Venus Reporter Primary qHTS. Potency, µM (doses to about 36.5 µM), for inactives: top-dose activity change, negative = inhibition, usual class: inhibitors. AID 720580, 2013. actives 0.46% (n = 330,000). Vaccinia virus Venus reporter expression, fluorescence; calls by dose curve; tested in A549 cells; further: potency means the concentration at half of the fitted maximal effect; nearly all actives have a fitted effect of over 30% in size
MARV entry inh: qHTS for inhibitors of binding or entry into cells for Marburg Virus. Marburg virus pseudotyped entry inhibition, cell reporter. Potency, µM (titrated, usually from 37.8 µM), inactives show at the top dose activity change, negative = inhibition, actives largely listed as inhibitors. actives 1.8% (n = 300,000). AID 540276, 2011; calls by dose curve; tested in HEK293 cells; further: potency means the concentration at half of the fitted maximal effect
HCMV antiviral: qHTS Assay for inhibitors of the human cytomegalovirus (HCMV) | HFF cells, HCMV-luciferase reporter, 72 h; hits give low values | activity change, negative = inhibition, % at 57.5 µM | actives 4.5% (n = 410,000) | AID 1259415, 2018; in the data active means activity change below about -60%; inconclusive means no clear call, values can overlap the other calls; inactive means above about -39%
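Compounds were evaluated in HFFs infected with an HCMV luciferase reporter virus (MOI 1 PFU/cell). Luciferase in lysates collected 72 h post infection served as the replication measure.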
VACV mCherry inh: qHTS for Stage-Specific Inhibitors of Vaccinia Orthopoxvirus: mCherry Reporter Primary qHTS; Vaccinia virus mCherry reporter infection, fluorescence; Potency, µM (highest dose often 36.5 µM), for the others: top-dose activity change, negative = inhibition, usual class: inhibitors; actives 0.63% (n = 310,000); AID 720579, 2013; calls by dose curve; tested in A549 cells; further: potency means the concentration at half of the fitted maximal effect; nearly all actives have a fitted effect of over 35% in size
* hit, by the source's call; i = inactive; ? = inconclusive; · = no result shown; [ ] = another dose, or the depositor's remark. Only some compounds are listed: those with a hit (about 6.5% of all), similar ones and a draw of the others. On the % scale 0 is the no-effect control and ±100 the full control effect.

SMILES	Lassa entry inh	FMDV antiviral	Vaccinia Venus	MARV entry inh	HCMV antiviral	VACV mCherry inh
COc1ccc(C2CC(=O)N(Cc3ccc(F)cc3)c3ccccc3S2)cc1 (centres undefined)	·	?	-9%	-9%[46.1 µM]	?	-10%
O=C(c1cc(-c2ccc(Cl)cc2)on1)N1CCOCC1	9.2µM*	-41%	·	?	51	·
COc1cccc(Nc2ncnc3ccc(Br)cc23)c1	·	0%	?	·	?	-23%
Cc1cccc(-c2nnc(SCc3cc(=O)c4cccc(Cl)c4[nH]3)n2C)c1	-20%[46.1 µM]	25µM*	-24%	·	?	-28%
O=C(CCCC(=O)N/N=C\c1ccccn1)N/N=C\c1ccccn1	4%	-19%	-7%	0%	-32	-3%
COc1ccc(CCn2c(=N)c(C(=O)NCc3ccco3)cc3c(=O)n4ccccc4nc32)cc1OC	·	-13%	·	·	-95*	·
COc1ccc(CCNC(=O)c2nnn(-c3ccccc3OC)c2N)cc1OC	15%	-19%	-15%	-16%	29	-16%
COc1cc2c(cc1OC)C1N(CC2)C(=O)CCC12C(=O)CCCC2=O (centres undefined)	·	-20%	·	·	·	·
Cc1ccc2occ(/C=N/NC(=O)c3ccc(Cl)cc3)c(=O)c2c1	0%	-17%	-3%	11%	-65*	-16%
O=C(N/N=C/c1ccc(Cl)cc1)c1n[nH]c2c1CCCC2	?	66%	?	?	-91*	-12%[7.34 µM]
O=C(CSc1ccc(F)cc1)N1CCOCC1	·	-10%	·	·	-88*	·
CCOC(=O)c1c(O)c2cc(Cl)ccc2n(CC)c1=O	-1%	7%	-4%	-6%[46.1 µM]	-8	?
Cc1ccc2c(c1)sc(-c1ccc(N(C)C)cc1)[n+]2C	·	?	?	·	-96*	?
Cc1ccc(/C=C/C(=O)Nc2ccccc2C(N)=O)cc1	?	-19%	-14%	13µM*	69	-2%
CCCC(C(=O)Nc1cccc(S(=O)(=O)N2CCCC2)c1)c1ccccc1 (centres undefined)	7.1µM*	-3%	-14%	?	?	?
COC(=O)C[C@H]1c2ccccc2[C@@H]2C(=C[C@@H](C)[C@H]3C(=O)N(c4ccccc4)C(=O)[C@H]32)N1C(=O)OC	·	·	·	10%[14.2 µM]	·	·
CNc1ccc(/C=C/c2ccccc2)cc1	·	·	-21%	·	·	-25%
CCC(=O)NC(c1ccc(C)cc1)c1cc(Cl)c2cccnc2c1O (centres undefined)	·	-21%	·	·	·	·
O=C1CN(C(=O)COC(=O)c2ccc(Br)o2)c2ccccc2N1	·	-3%	·	·	-102*	·
CCCn1c(/C=C/c2cc[n+](C)cc2)nc2ccccc21	-12%[46.1 µM]	-4%	-13%	-16%[46.1 µM]	?	i
COc1ccc(CN2CCCC(CO)(Cc3ccc(F)cc3)C2)cc1C (centres undefined)	·	-21%	·	·	6	·
COC(=O)Cc1ccc(NC(=O)c2ccc(NC(=O)c3ccco3)cc2)cc1	-2%	-14%	-4%	?	-83*	-21%
COc1ccc(C=C2C=C(C(C)(C)C)C(=O)C(C(C)(C)C)=C2)cc1OC	14%[46.1 µM]	22µM*	-23%	?	-99*	-14%
CC(NC(=O)CSc1ncn[nH]1)c1ccc(Cl)cc1Cl (centres undefined)	-10%[46.1 µM]	-10%	-20%	-1%[46.1 µM]	-61*	-7%
Cc1noc(C)c1CSCC(=O)N1CCN(c2ccc(F)cc2)CC1	-15%	?	-25%	?	-60*	?
SMILES	Lassa entry inh	FMDV antiviral	Vaccinia Venus	MARV entry inh	HCMV antiviral	VACV mCherry inh
CC(=O)c1ccc(NC(=O)C(C)OC(=O)/C=C/c2ccco2)cc1 (centres undefined)	?	-10%	-25%	11µM*	20	-24%
C[C@H](CO)N1C[C@H](C)[C@@H](CN(C)Cc2ccc(C(=O)O)cc2)OCCCC[C@H](C)Oc2ccc(NC(=O)CCC(F)(F)F)cc2C1=O	·	·	·	·	15	·
O=C1c2ccccc2NC(c2ccc3c(c2)OCCO3)N1c1ccc2c(c1)OCCO2 (centres undefined)	?	-12%	-11%	8.9µM*	-11	·
COCCCNC(=O)c1ccc(C)c(-n2c(C)nc3cccnc32)c1	7%[46.1 µM]	3%	-6%	·	?	-8%
CCN(CC)CCNc1ncnc2c1sc1nc(N3CCOCC3)c3c(c12)CC(C)(C)SC3	4%	0%	·	-8%	-37	·
O=C(/C=C/c1ccccc1Br)c1ccc2c(c1)OCO2	?	-8%	-14%	13%[46.1 µM]	1	i
OCCNCc1cc(Br)ccc1OCc1ccccc1Cl	-17%	?	-22%	?	-61*	-1%
CC1CCN(CC(=O)Nc2cccc(C(=O)Nc3cccc(C(F)(F)F)c3)c2)CC1	?	-13%	?	8.9µM*	-8	-2%
Cc1cccc(NC(=S)N(CCN2CCOCC2)Cc2cc3cc4c(cc3[nH]c2=O)OCO4)c1	·	-12%	-6%	-16%[46.1 µM]	-21	-14%
O=C(Nc1ccc(OCC(=O)N2CCC(Cc3ccccc3)CC2)cc1)c1ccco1	-19%	-16%	·	-2%	-83*	·
Cc1ccc(C2CC(=O)c3cnc(N4CCc5ccccc5C4)nc3C2)cc1 (centres undefined)	3.7µM*	-5%	·	-1%	56	·
CC1=NC=CC2C1=Nc1ccccc12 (centres undefined)	·	·	·	-1%	·	·
Cc1ccc(NC(=O)Cn2c(=O)n(CCC(=O)NCc3ccccc3Cl)c(=O)c3ccccc32)cc1	4%[46.1 µM]	-13%	-11%	-21%[46.1 µM]	-86*	-2%
CCCN1C(=O)c2ccccc2NC1c1ccc(OC)cc1O (centres undefined)	1.6µM*	?	-14%	?	-91*	·
Cc1cnc(-n2ncc(C(=O)NCCN3CCOCC3)c2C(C)C)nc1-c1ccc(F)cc1	·	9%	-2%	·	·	-3%
COc1ccc(OCC(=O)Nc2ccc(S(=O)(=O)N3CCOCC3)cc2)cc1	-12%	-11%	-13%	?	5	i
c1csc(CNc2nc(-c3cccs3)nc3ccccc23)c1	3%	-29%	-18%	-30%[46.1 µM]	-61*	-21%
Clc1ccc(-n2nnnc2Sc2ncnc3sccc23)cc1	?	40µM*	-27%	?	-81*	·
Cc1ccc(C2NC(c3ccc(C)cc3)C(C)C(=O)C2C)cc1 (centres undefined)	·	-13%	·	·	5	·
